Measurements taken from PubChem BioAssay (EPA / NIEHS).
Active and inactive are the calls of the source. The calls were made as follows: active = hit-call score of the fitted dose curve at least 0.9, where 1 is the maximum; inactive = score below 0.9.

Columns and labels:
[1] = target: Transcription factor E2F1 (Homo sapiens) (UniProt Q01094); assay: ATG_E2F_CIS: Attagene CIS-FACTORIAL HepG2 Assay for human E2F Transcription Factor 1 (AID 2282935); conditions: HepG2 Attagene cis-reporter, E2F reporter RNA transcripts; actives raise or lower the signal
How it was run: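 Liver-derived HepG2 cells expressing transfected promoter-driven reporter units received test chemical for 24 hours. Signal gains or losses were fitted bidirectionally against DMSO.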

[2] = ATG_E_Box_CIS: Attagene CIS-FACTORIAL HepG2 Assay for human Enhancer Box (E-box) (AID 2282936); conditions: HepG2 E-box cis-reporter transcription, actives raise or lower the signal
How it was run: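 In this cell-based setup, HepG2 cells bearing transfected promoter-driven reporter units were exposed to chemicals for 24 h; reporter transcripts were amplified, 6-FAM-labelled, cut with HpaI and sized by capillary electrophoresis.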

[3] = ATG_M_61_CIS: Attagene CIS-FACTORIAL HepG2 Assay for M61 Transcription Factor (Internal Marker) (AID 2282937); conditions: HepG2 Attagene CIS-FACTORIAL M61 internal marker reporter; actives raise or lower the signal
How it was run: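 Readout is reporter mRNA by RT-PCR, fluorescent primer extension and capillary electrophoresis, with gain or loss fitted relative to DMSO. Transfected HepG2 cells carrying endogenous-TF-driven cis reporters were exposed to chemicals for 24 hours.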

[4] = ATG_EGR_CIS: Attagene CIS-FACTORIAL HepG2 Assay for human Early Growth Response 1 (EGR1) (AID 2282938); conditions: HepG2 Attagene CIS-FACTORIAL EGR reporter mRNA; actives raise or lower the signal
How it was run: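 After 24 h compound exposure, RNA from reporter-transfected HepG2 cells was reverse-transcribed, PCR-amplified, fluorescently labelled and resolved by capillary electrophoresis. EGR1 reporter transcript changes, up or down, were fitted against DMSO, reflecting endogenous transcription-factor activity.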

[5] = ATG_M_19_CIS: Attagene CIS-FACTORIAL HepG2 Assay for M19 Transcription Factor (Internal Marker) (AID 2282939); conditions: HepG2 Attagene CIS-FACTORIAL M19 internal marker reporter; actives raise or lower the signal
How it was run: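 Background-control endpoint from a multiplexed HepG2 reporter panel. Cells carrying cis-regulated reporter constructs are treated 24 h, then reporter transcripts are amplified, fluorescently labelled and sized by capillary electrophoresis. DMSO defines baseline.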

[6] = ATG_ERE_CIS: Attagene CIS-FACTORIAL HepG2 Assay for Estrogen Response Element (ERE) (AID 2282940); conditions: HepG2 ERE cis-reporter, Attagene RNA transcript; actives raise or lower the signal
How it was run: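 Cells used were human hepatoma HepG2, transfected with multiple reporter transcription units under cis-regulatory promoters. Reporter mRNA, read 24 h post-dosing via fluorescent RT-PCR products on capillary electrophoresis, was fitted bidirectionally relative to DMSO.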

[7] = ATG_Ets_CIS: Attagene CIS-FACTORIAL HepG2 Assay for human Erythroblast Transformation Specific (ETS) (AID 2282941); conditions: HepG2 ETS cis-reporter transcription, actives raise or lower the signal
How it was run: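 RT-PCR/capillary electrophoresis fluorescence read-out of reporter mRNA; HepG2 transient multi-reporter transfection; 24 h compound exposure; gain or loss of signal fitted bidirectionally relative to DMSO.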

[8] = target: Hepatocyte nuclear factor 3-beta (Homo sapiens) (UniProt Q9Y261); assay: ATG_FoxA2_CIS: Attagene CIS-FACTORIAL HepG2 Assay for human Forkhead box A2 (FOXA2) (AID 2282942); conditions: HepG2 cis-reporter transcription factor activity, 24 h; actives raise or lower the signal
How it was run: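 Endogenous transcription factor activity is captured via cis-element-driven reporter transcripts in transfected HepG2. Total RNA taken at 24 h post-dosing; labelled RT-PCR products resolved by capillary electrophoresis. Gain or loss fitted versus DMSO.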

[9] = ATG_FoxO_CIS: Attagene CIS-FACTORIAL HepG2 Assay for human Forkhead box O (FoxO) (AID 2282943); conditions: HepG2 Attagene cis-reporter, FoxO element, mRNA; actives raise or lower the signal
How it was run: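 HepG2 cells transiently transfected with cis-element-driven reporter units report endogenous FoxO activity. After 24 h chemical exposure, reporter mRNA quantified by RT-PCR, fluorescent labeling, HpaI digestion and capillary electrophoresis; bidirectional fit versus DMSO.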

[10] = ATG_GATA_CIS: Attagene CIS-FACTORIAL HepG2 Assay for human GATA Binding Protein (AID 2282944); conditions: HepG2 GATA cis-element reporter, Attagene multiplex mRNA; actives raise or lower the signal
How it was run: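 Endogenous transcription factor activity was captured through cis-promoter-driven reporters in transfected HepG2 cells. After 24 h exposure, reporter transcripts were quantified by RT-PCR with fluorescent capillary electrophoresis, and responses fitted both directions against DMSO.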

Measured: AC50

Chain of Hepatocyte nuclear factor 3-beta (Homo sapiens) (Q9Y261 whole entry, looked up): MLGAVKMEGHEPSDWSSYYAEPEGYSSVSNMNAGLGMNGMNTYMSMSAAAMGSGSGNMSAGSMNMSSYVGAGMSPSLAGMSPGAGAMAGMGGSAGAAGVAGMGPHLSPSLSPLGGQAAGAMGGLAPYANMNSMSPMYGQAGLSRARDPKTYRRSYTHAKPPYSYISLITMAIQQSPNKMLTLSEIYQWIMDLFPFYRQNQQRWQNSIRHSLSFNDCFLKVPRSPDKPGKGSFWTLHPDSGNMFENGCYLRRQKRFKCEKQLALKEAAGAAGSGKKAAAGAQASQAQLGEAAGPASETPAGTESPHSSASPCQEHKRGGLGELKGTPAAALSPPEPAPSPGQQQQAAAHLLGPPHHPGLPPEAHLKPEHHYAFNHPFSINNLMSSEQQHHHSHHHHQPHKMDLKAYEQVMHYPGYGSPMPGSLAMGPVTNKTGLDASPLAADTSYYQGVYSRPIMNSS
Chain of Transcription factor E2F1 (Homo sapiens) (Q01094 whole entry, looked up): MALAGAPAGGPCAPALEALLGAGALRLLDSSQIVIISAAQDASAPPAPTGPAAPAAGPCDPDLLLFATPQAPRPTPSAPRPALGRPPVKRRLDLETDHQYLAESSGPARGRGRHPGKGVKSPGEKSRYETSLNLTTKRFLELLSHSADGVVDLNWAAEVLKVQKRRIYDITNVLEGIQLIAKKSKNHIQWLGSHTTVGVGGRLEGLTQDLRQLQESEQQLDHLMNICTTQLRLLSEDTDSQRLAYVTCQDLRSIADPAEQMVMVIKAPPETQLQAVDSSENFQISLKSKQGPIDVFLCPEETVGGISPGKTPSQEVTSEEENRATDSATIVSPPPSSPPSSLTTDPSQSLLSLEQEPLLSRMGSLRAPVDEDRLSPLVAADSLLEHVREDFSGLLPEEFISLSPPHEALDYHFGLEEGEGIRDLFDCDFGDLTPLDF

CCCCCCCCN(C)C
inactive: [1] | [2] | [3] | [4] | [5] | [6] | [7] | [8] | [9] | [10]

O=S1(=O)CCCO1
inactive: [1] | [2] | [3] | [4] | [5] | [6] | [7] | [8] | [9] | [10]

C[Si](C)(C)C(F)(F)C(F)(F)C(F)(F)F
inactive: [1] | [2] | [3] | [4] | [5] | [6] | [7] | [8] | [9] | [10]

O=C(O)CO
inactive: [1] | [2] | [3] | [4] | [5] | [6] | [7] | [8] | [9] | [10]

O=C(N[C@H](CO)[C@H](O)c1ccc([N+](=O)[O-])cc1)C(Cl)Cl
inactive: [1] | [2] | [3] | [4] | [5] | [6] | [7] | [8] | [9] | [10]

O=S(=O)(O)c1ccc(N=Nc2c(O)ccc3cc(S(=O)(=O)O)ccc23)cc1
inactive: [1] | [2] | [3] | [4] | [5] | [6] | [7] | [8] | [9] | [10]

O=C1CN(N=Cc2ccc([N+](=O)[O-])o2)C(=O)N1
inactive: [1] | [2] | [3] | [4] | [5] | [7] | [8] | [9] | [10]
active: [6] 27.6 µM

NC(=O)N(O)[C@@H]1COc2cc(OCc3ccccc3)ccc21
inactive: [1] | [2] | [3] | [4] | [5] | [6] | [7] | [8] | [9] | [10]

OCCOCCOCCO
inactive: [1] | [2] | [3] | [4] | [5] | [6] | [7] | [8] | [9] | [10]

OCc1ccccc1
inactive: [1] | [2] | [3] | [4] | [5] | [6] | [7] | [8] | [9] | [10]

C[C@@H](Oc1ccc(CNC(=O)c2cccnc2Oc2ccc3c(c2)OCO3)c(F)c1)C(=O)O
inactive: [1] | [2] | [3] | [4] | [5] | [6] | [7] | [8] | [9] | [10]

CCCCOC(=O)c1ccccc1
inactive: [1] | [2] | [3] | [4] | [5] | [6] | [7] | [8] | [9] | [10]

COS(C)(=O)=O
inactive: [1] | [2] | [3] | [4] | [5] | [6] | [7] | [8] | [9] | [10]

S=P(N1CC1)(N1CC1)N1CC1
inactive: [1] | [2] | [3] | [4] | [5] | [6] | [7] | [8] | [9] | [10]

Cc1ncc([C@@H](CCCCCCc2ccc3c(n2)NCCC3)CC(=O)O)cn1
inactive: [1] | [2] | [3] | [4] | [5] | [6] | [7] | [8] | [9] | [10]

CC(C)c1nnc2ccc(-c3ocnc3-c3cc(F)ccc3F)cn12
inactive: [1] | [2] | [3] | [4] | [5] | [6] | [7] | [8] | [9] | [10]

O=C(O)[C@H](O)[C@@H](O)C(=O)O
inactive: [1] | [2] | [3] | [4] | [5] | [6] | [7] | [8] | [9] | [10]

CC(C)CC(C)O (stereo not given)
inactive: [1] | [2] | [3] | [4] | [5] | [6] | [7] | [8] | [9] | [10]

OC[C@H]1O[C@@](CO)(O[C@H]2O[C@H](CO)[C@@H](O)[C@H](O)[C@H]2O)[C@@H](O)[C@@H]1O
inactive: [1] | [2] | [3] | [4] | [5] | [6] | [7] | [8] | [9] | [10]

CC[C@H](C)C(=O)O[C@H]1C[C@H](O)C=C2C=C[C@H](C)[C@H](CC[C@@H](O)C[C@@H](O)CC(=O)O)[C@H]21
inactive: [1] | [2] | [3] | [4] | [5] | [6] | [7] | [8] | [9] | [10]

COc1cc2c(c(OC)c1OC)-c1ccc(OC)c(=O)cc1[C@@H](NC(C)=O)CC2
inactive: [1] | [3] | [4] | [5] | [6] | [7] | [8] | [9] | [10]
active: [2] 0.592 µM
